For nine compounds, growth results are on record in PubChem BioAssay (NCI).

Common to all, as to experiment: NCI-60 one-dose screen, 48 h (100 = growth as untreated, 0 = no growth, -100 = all killed)
Conditions in all cases: 10 µM unless noted

Assay [1] deals with SK-MEL-2 melanoma.
Assay [2] deals with SN12C renal.
In assay [3] the test system is UO-31 renal.
Assay [4] concerns TK-10 renal.
Assay [5] has as its system ACHN renal.
Assay [6] concerns CAKI-1 renal.
In assay [7] the test system is A498 renal.
Assay [8] concerns CCRF-CEM leukemia.
Assay [9] concerns MOLT-4 leukemia.
Assay [10] concerns RPMI-8226 leukemia.
Assay [11] deals with OVCAR-8 ovarian.
The subject of assay [12] is OVCAR-5 ovarian.
Assay [13] relates to OVCAR-4 ovarian.
Assay [14] deals with SK-OV-3 ovarian.
For assay [15], the system named is IGROV1 ovarian.
Assay [16] deals with OVCAR-3 ovarian.
Assay [17] deals with HS 578T breast.
The subject of assay [18] is NCI/ADR-RES ovarian.
Assay [19] deals with SR leukemia.

About 83,000 compounds went through this panel and 20% of them were active in at least one assay; those are over-represented in the sample as a whole.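 Single-concentration screen, 48 h exposure, 96-well plates. Endpoint: percent growth. Below 10 = active.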 A number with no mark means an inactive call. Calls of active or inactive are those of the source.

In the case of `Cc1ccc(OCCn2c(C)nn(-c3ccc(Cl)cc3)c2=O)cc1`, the growth in assay [1] is 146%; in assay [2], 105%; in assay [3] it was 83.9%; in assay [4], 131%; in assay [5], 103%; in assay [6] it was 93.7%. Besides, the growth was 117% in assay [7]; 99.9% in assay [8]; 111% in [9]; 97.1% in [10]; 109% in assay [11]; 113% in [12]. Further, the growth in [13] was 98.9%; in assay [14] it was 113%; in [15], 112%; in assay [16], 124%; in [17], 89.6%; in assay [18] it was 103%.
With `CCCC1OC(c2ccc(C(C)C)cc2)OCC1CC` (centres undefined), the growth in assay [1] was 98.4%; in assay [2], 105%; in assay [3], 101%; in assay [4], 97.1%; in assay [5], 99.5%; in assay [6] it was 90.9%. For the same compound, the growth in assay [7] is 94.4%; in assay [8], 95.9%; in [9] it was 93.3%; in [19] it was 91.7%; in [12], 101%; in [13] it was 112%. The growth in assay [14] was 85.5%; in assay [15] it was 112%; in assay [16], 107%; in assay [17] it was 99.6%; in assay [18], 105%.
For `c1ccc([P+](CCC[P+](c2ccccc2)(c2ccccc2)c2ccccc2)(c2ccccc2)c2ccccc2)cc1`, the growth is 71.1% in assay [1]; 78% in [2]; 82.3% in [3]; 81.8% in assay [4]; 98.5% in [5]; 94.7% in assay [6]. The growth in [7] is 86.1%; in assay [8] it was 45.8%; in assay [9], 79.6%; in [10], 1.19% (active); in [11], 70.6%; in assay [12] it was 89.7%. Besides, the growth in [13] is 66.7%; in assay [14] it was 93.2%; in [15], 59.1%; in assay [16], 54.1%; in assay [17], 94.8%; in assay [18] it was 104%.
With `COc1ccc(-n2c(C)cc(-c3ccccc3)c2C)cc1`, the growth in assay [1] was 40%; in assay [2] it was 50.5%; in assay [3], 52.3%; in assay [4], 57.3%; in assay [5] it was 62.5%; in [6], 29.3%. Besides, the growth in assay [7] is 35.2%; in assay [8] it was 29.4%; in [9] it was 17.8%; in [10], 14.9%; in assay [11], 51.6%; in assay [12], 63.8%. The growth in [13] was 38%; in assay [14] it was 83.2%; in assay [15], 72%; in assay [16] it was 75.5%; in [17] it was 74.1%; in assay [18] it was 40.2%.
For `NCCSC(c1ccccc1)(c1ccccc1)c1ccccc1`, the growth was 25.6% in [1]; 23.7% in assay [2]; 42.7% in [3]; 54.6% in [4]; 46.2% in assay [5]; 15.9% in assay [6]. Further, the growth in assay [7] was 24.1%; in assay [8], 2.43% (active); in assay [9], 3.39% (active); in assay [10] it was -24.7% (active); in [11], 25%; in [12], 13.1%. Moreover, the growth in [13] is 33.6%; in assay [14] it was 27.6%; in assay [15], 22.2%; in assay [16], 2.29% (active); in [17], 16.8%; in [18] it was -21.9% (active).
Regarding `CC[C@H](C)[C@H]1NC(=O)[C@@H](N[C@](C)(O)[C@@H](N)CC(C)C)[C@@H](C)OC(=O)[C@H](Cc2ccc(OC)cc2)N(C)C(=O)[C@@H]2CCCN2C(=O)[C@H](CC(C)C)NC(=O)[C@@H](C)C(=O)[C@H](C(C)C)OC(=O)C[C@@H]1O`, the growth in assay [1] is -55.8% (active); in assay [2], -8.75% (active); in [3], -19.9% (active); in [4], -15% (active); in assay [5], -10.9% (active); in assay [6], -22.1% (active). For the same compound, the growth in assay [7] was -28.9% (active); in [8] it was -19% (active); in assay [9] it was -24.8% (active); in assay [10], -33% (active); in assay [11] it was -13.6% (active); in assay [12], -14.9% (active). The growth in [13] was -6.08% (active); in assay [14] it was -13% (active); in assay [15], -13.4% (active); in [16], -20.8% (active); in assay [17], -4.99% (active); in [18], 37.4%.
Take `O=C(NCCCN1CCN(CCCNC(=O)C2CCCCC2)CC1)C1CCCCC1`: the growth in [1] is 98%; in assay [2] it was 97.1%; in assay [3], 85.7%; in assay [4], 113%; in assay [5], 99.5%; in [6], 87.2%. Further, the growth in assay [7] is 105%; in [8], 91.9%; in [9], 94.1%; in assay [10] it was 93.3%; in assay [11], 101%; in assay [12], 104%. The growth in assay [13] was 102%; in assay [14], 91.6%; in [15], 104%; in assay [16], 99.3%; in [17] it was 102%; in assay [18] it was 112%.
Take `COc1ccc(-c2nnc(COc3ccc(NS(=O)(=O)c4ccc(OC)cc4)cc3F)o2)cc1`: the growth was 68.2% in assay [1]; 89.8% in [2]; 51.1% in assay [3]; 80.9% in assay [4]; 72.1% in [5]; 64.1% in assay [6]. Besides, the growth in assay [7] is 59.2%; in assay [8], 43.1%; in assay [9] it was 60%; in [19], 50.6%; in assay [11], 82.5%; in [13], 57.3%. Besides, the growth in assay [14] is 83.9%; in [15], 84.5%; in [16] it was 76.7%; in assay [17] it was 88.2%; in assay [18], 55.3%.
`CC/C(=C(\c1ccc(O)cc1)c1ccc(OCCN(C)CCN(C)C(=O)CCC(=O)c2c(C)[nH]c(/C=C3\N=C(c4ccc[nH]4)C=C3OC)c2C)cc1)c1ccccc1`: the growth in [1] was 96.8%; in [2], 91.8%; in [3], 46.9%; in assay [4], 117%; in assay [5] it was 95.5%; in [6] it was 71.4%. For the same compound, the growth in assay [7] was 65.2%; in [8], 40.8%; in assay [9] it was 71.7%; in [19], 58.6%; in [11], 89.9%; in [12], 99.6%. For the same compound, the growth in assay [14] was 111%; in assay [15] it was 81.6%; in assay [16], 89.1%; in assay [17], 83.6%; in assay [18], 79.8%.
